Legend:
Assay type in all cases: functional
Plasmodium falciparum [1] = experiment: GSK_TCMDC: Inhibition of Plasmodium falciparum 3D7 in whole red blood cells, using parasite LDH activity as an index of growth. Test compounds present at 2uM
Plasmodium falciparum [2] = experiment: GSK_TCMDC: Inhibition of Plasmodium falciparum Dd2 in whole red blood cells, using parasite LDH activity as an index of growth. Test compounds present at 2uM
HepG2 = experiment: GSK_TCMDC: Percent inhibition of human HepG2 cell line. Test compounds present at 10uM.

Structure (SMILES) | Inhibition (Plasmodium falciparum [1]) [%] | Inhibition (Plasmodium falciparum [2]) [%] | Inhibition (HepG2) [%]
COc1cc(OC)c2c(C)cc(NCCCn3ccnc3)nc2c1 | 100 | 22 | 6
FC(F)(F)c1ccc(NC(=S)N2CCC(CCN3CCC(c4c[nH]c5ccccc45)CC3)CC2)cc1 | 98 | 37 | 44
CN(Cc1ccccc1)C1CCCN(c2cc(NC(=O)c3cccs3)ccn2)C1.O=C(O)C(F)(F)F (stereo unspecified) | 88 | 90 | 2
Cc1noc(C)c1-c1cccc(CNCc2ccc(-c3cccc(-c4nc5cccc(C)c5[nH]4)c3)cc2)c1.O=C(O)C(F)(F)F | 100 | 94 | 24
COc1ccc2ncc(F)c(CCN3CCC(NCc4cc(F)c5c(c4)OCCO5)CC3)c2n1.Cl | 100 | 67 | 15
Cc1cc(Nc2cccc(C#N)c2)nc(Nc2ccccc2C)n1 | 95 | 46 | 10
CCN(CCO)CCc1cccc(Nc2nccc(-c3c(-c4ccc(NC(=O)C(C)(C)C)cc4)nn4ccccc34)n2)c1.Cl | 100 | 96 | 62
Cc1cc(N[C@@H](Cc2ccccc2)C(=O)Nc2ccccc2)nc(NCCc2ccccc2)n1.O=C(O)C(F)(F)F | 100 | 87 | 8
COc1cc(-c2cc(-c3ccc(S(C)(=O)=O)cc3)cnc2N)ccc1O | 97 | 97 | 37
O=C(Cn1c(CCc2cccc(F)c2F)nc(=O)c2cccnc21)N(Cc1ccc(-c2ccc(C(F)(F)F)cc2)cc1)C1CCN(C2CCSCC2)CC1.O=C(O)C(O)C(O)C(=O)O | 100 | 63 | 49
O=C(Nc1ccc2c(c1)OCO2)NC1CCN(c2ccnc(NCc3ccc(F)cc3)n2)CC1 | 88 | 15 | 33
O=C(Nc1ccc(I)cc1)Nc1ccc(Cn2ncc(N3CCCNCC3)c(Cl)c2=O)cc1.O=C(O)C(F)(F)F | 86 | 30 | 35
C=CCc1cc(Br)ccc1OCCCOc1c(N)nc(N)nc1N.Cl | 92 | 0 | 47
CN(C)S(=O)(=O)c1cc(-c2ccc3nccc(-c4cccc(S(N)(=O)=O)c4)c3c2)cnc1N | 100 | 98 | 35
Fc1cc(Cl)ccc1Nc1ccnc2cc(I)ccc12 | 90 | 10 | 11
C=CCn1c(=N)c(C(=O)NCc2ccc(F)cc2)cc2c(=O)n3cccc(C)c3nc21 | 92 | 11 | 16
COc1cc2c(cc1S(=O)(=O)c1ccc(NC(=O)c3ccc4ccccc4c3)cc1)CCN(C)CC2 | 99 | 28 | 2
CN1CCCN(Cc2ccc(-c3ccc(NS(=O)(=O)c4cccc5cccnc45)cc3)cc2)CC1.O=C(O)C(F)(F)F | 99 | 85 | 35
COCCN1CCC(N(CC2(O)CCN(c3ccc(C(F)(F)F)cc3)CC2)C(=O)Cn2c(SCc3cccc(F)c3F)cc(=O)c3ccccc32)CC1 | 94 | 75 | 29
Clc1ccc(-c2cnc3ccc(NCc4ccncc4)nn23)cc1 | 98 | 98 | 25
N=C(N)NN=CC(=O)Nc1ccc(C(F)(F)F)cc1.O=S(=O)(O)O | 100 | 9 | 5
N#Cc1c(N)n(CCc2ccc(F)cc2)c2nc3ccccc3nc12 | 92 | 36 | 8
CC(C)(CNCc1cccc(Oc2cccc(C(F)(F)F)c2)c1)c1nc(-c2ccnc(N)n2)c(-c2ccc(Cl)c(O)c2)[nH]1.Cl | 99 | 98 | 23
CCN(CC)S(=O)(=O)c1ccc(CCOCCCCCNCC(O)c2cc(Cl)c(N)c(Cl)c2)s1.O=C(O)/C=C/C(=O)O (stereo unspecified) | 96 | 80 | 35
CC(C)c1ccc(N2CCN(CCCCNC(=O)c3ccc(NC(=O)c4cc(Cl)cc(Cl)c4)cc3)CC2)cc1 | 100 | 86 | 12
Cc1ccc(C(C)C)c(Oc2ccc3nc(N)nc(N)c3c2)c1 | 96 | 33 | 61
CC(=O)c1ccc(NC(=O)Nc2ccc3nccc(N4CCN(C)CC4)c3c2)cc1 | 100 | 93 | 2

Source: ChEMBL document CHEMBL1157539, “Thousands of chemical starting points for antimalarial lead identification” (Nature, 2010)
